Experimental data from PubChem BioAssay AID1469 (National Center for Advancing Translational Sciences (NCATS), 2008).
The whole screen tested about 280,000 compounds, of which about 180 (0.064%) were called active. Calls come from the whole dose curve; as a rule, active = well fitted inhibition curve with a large enough effect; inconclusive = small, poorly fitted or top-dose-only effect, or effect the other way; inactive = flat fitted curve, though single readings scatter. Many of the other results were omitted from the sample, so actives are more common in it than they were.

Target: Thyroid hormone receptor beta (Homo sapiens) (UniProt P10828)
Test: qHTS for Inhibitors of the Interaction of Thyroid Hormone Receptor and Steroid Receptor Coregulator 2; note: nearly all actives have a fitted effect of over 50% in size;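 for activity change, negative = inhibition: plate controls were bound peptide for no effect and peptide without receptor for full effect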
Conditions: TRbeta-SRC2 peptide binding, fluorescence polarization, receptor liganded with 1 µM T3; series mostly up to 201 µM; activity change, negative = inhibition: at the top concentration
Description: NIH Molecular Libraries Probe Production Network [MLPCN]
NIH Chemical Genomics Center [NCGC]
Assay Provider: R. Kip Guy, St. Jude Children's Research Hospital
Thyroid receptor (TR) regulates many homeostatic processes including basal metabolism, cardiovascular function, body weight, and lipid trafficking. TR modulators are potential therapeutics for obesity and hyperlipidemias but current thyroid analogs have undesirable side effects, particularly cardiac stimulation. To identify inhibitors that specifically prevent the interaction of TR with the steroid receptor coregulator 2 (SRC2), a fluorescence polarization assay was screened. This assay detects interaction of the ligand-binding domain of human TRb with a Texas Red labeled SRC2 peptide, corresponding to a 20 amino acid region of the nuclear receptor interaction domain (Arnold et al., 2006). Small molecule inhibitors that block the interaction of TR and SRC2 are detected by a decrease in fluorescence polarization.
Arnold, L. A.; Estebanez-Perpina, E.; Togashi, M.; Shelat, A.; Ocasio, C. A.; McReynolds, A. C.; Nguyen, P.; Baxter, J. D.; Fletterick, R. J.; Webb, P.; Guy, R. K. A high-throughput screening method to identify small molecule inhibitors of thyroid hormone receptor coactivator binding. Sci STKE 2006, p 13.
NCGC Assay Protocol Summary:
For screening, 5 uL/well 0.6 uM TRb and 20 nM SRC2 Texas Red in protein buffer (20mM Tris hydrochloride, 100mM NaCl, 10% glycerol, 1mM EDTA, 0.01% NP-40, 1mM DTT, 1uM T3 and 5% DMSO) was dispensed into black solid 1536-well plates (Grenier) using a solenoid-based dispenser. Following transfer of 23 nL compound or DMSO vehicle by a pin tool, the plates were centrifuged 15 s at 1000 RPM and incubated 5 hr at ambient temperature. The plates were read by an Envision (Perkin Elmer) to detect fluorescence polarization of SRC2 Texas Red (555 nm excitation and 632 nm emission). Data were normalized to unbound (all components except TRb) and bound SRC2 Texas Red controls. In this assay, we provide % activity data for each concentration as well as potencies for the active compounds.
Keywords: NIH Roadmap, MLPCN, MLI, MLSMR, qHTS, NCGC, qHTS, thyroid hormone receptor, steroid receptor coactivator, fluorescence polarization
Potency is the fitted concentration of half-maximal effect.

Chain of Thyroid hormone receptor beta (Homo sapiens) (P10828 whole entry, looked up): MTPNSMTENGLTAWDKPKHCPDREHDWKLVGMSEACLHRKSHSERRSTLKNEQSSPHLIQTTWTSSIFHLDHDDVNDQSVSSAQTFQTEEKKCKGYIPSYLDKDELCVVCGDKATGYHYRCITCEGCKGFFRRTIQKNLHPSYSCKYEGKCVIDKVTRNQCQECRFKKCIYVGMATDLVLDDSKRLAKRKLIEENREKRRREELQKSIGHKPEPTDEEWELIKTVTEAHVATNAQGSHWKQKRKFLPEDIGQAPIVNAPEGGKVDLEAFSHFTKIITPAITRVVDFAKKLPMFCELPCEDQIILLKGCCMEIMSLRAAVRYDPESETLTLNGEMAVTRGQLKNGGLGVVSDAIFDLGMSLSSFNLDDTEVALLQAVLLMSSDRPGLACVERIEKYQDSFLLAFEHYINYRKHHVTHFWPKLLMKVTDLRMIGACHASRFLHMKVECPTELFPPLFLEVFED

SMILES | Potency | activity change, negative = inhibition
CC[N+](C)(CC)CCC[n+]1c(-c2ccccc2)c2cc(N)ccc2c2ccc(N)cc21 | 44.7 µM (active) | –
COc1nc(C)nc(NC(=O)NS(=O)(=O)c2ccccc2CCC(F)(F)F)n1 | – | -2.66% (inactive)
CCOP(=O)(SC(C)CC)SC(C)CC (stereo not given) | – | -2.05% (inactive)
[Ga]#[As] | – | 5.9% (inactive)
Oc1ccc(C2(c3ccc(O)cc3)c3ccccc3-c3ccccc32)cc1 | – | 1.29% (inactive)
